Laboratory results published in PubChem BioAssay AID2284339 (EPA ToxCast).
“And” between values parts separate entries of the source, which are not always exact repeats. Equal values may be shown once. The source made the active and inactive calls. The calls were made as follows: active = hit-call score of the fitted dose curve at least 0.9, where 1 is the maximum; inactive = score below 0.9.

Test system: NCBI gene 100038242
Assay: CCTE_GLTED_xDIO3: CCTE's Xenopus Iodothyronine Deiodinase Type 3 (xDIO3) Inhibition Assay, Great Lakes Toxicology and Ecology Division (GLTED) Lab
Description: CCTE_GLTED_xDIO3 is a cell-free, single-readout assay designed to test the inhibitory activity of chemicals toward Xenopus (frog) iodothyronine Deiodinase Type 3 (DIO3) enzyme. Enzyme is incubated in presence of test chemical for 3 hours during which uninhibited enzyme liberates free iodide from substrate. Free iodide is measured in a second step using the Sandell-Kolthoff method.CCTE_GLTED_xDIO3 is the assay component measured from the CCTE_GLTED_xDIO assay. It is designed to make measurements of enzyme activity, a form of enzyme reporter, as detected with absorbance signals by spectrophotometry.Data from the assay component CCTE_GLTED_xDIO3 was analyzed at the assay endpoint CCTE_GLTED_xDIO3 in the positive analysis fitting direction relative to DMSO as the negative control and baseline of activity. Using a type of enzyme reporter, loss-of-signal activity can be used to understand deiodinase Type 3 activity. To generalize the intended target to other relatable targets, this assay endpoint is annotated to the 'deiodinase' intended target family, where the subfamily is 'deiodinase Type 3'.
[…]

Row | Compound | AC50
1 | C=CC(=O)OCC(F)(F)C(F)F | 19.8 µM (active)
2 | O=C(O)C(F)(F)C(F)(F)C(F)(F)C(F)(F)C(F)(F)C(F)(F)C(F)(F)C(F)(F)C(F)(F)C(F)(F)F | 27.7 µM (active)
3 | O=C(O)C(F)(F)C(F)(F)C(F)(F)C(F)(F)C(F)(F)C(F)(F)C(F)(F)C(F)(F)C(F)(F)F | 147 µM (active)
4 | O=S(=O)(O)C(F)(F)C(F)(F)C(F)(F)C(F)(F)C(F)(F)C(F)(F)C(F)(F)C(F)(F)F | 142 µM (active) and 160 µM (active)
5 | COC(=O)C(F)(F)C(F)(F)OC(F)(C(F)(F)F)C(F)(F)OC(F)=C(F)F (stereo not given) | 7.65 µM (active)
